Laboratory results published in PubChem BioAssay AID651813 (National Center for Advancing Translational Sciences (NCATS), 2012).
Screen size: about 2,100 compounds; about 1,100 (52%) were called active. About 27% were inconclusive and are not listed. So high a share suggests a set chosen from earlier hits. Some of the results follow. A number with no mark means an inactive call. The call rests on the fitted dose curve; in most records, active means well fitted inhibition curve with a large enough effect; inconclusive means small, poorly fitted or top-dose-only effect; inactive means no such curve, though single readings can be large or run the other way.

biological target: DNA dC->dU-editing enzyme APOBEC-3G (Homo sapiens) (UniProt Q9HC16); experiment: qHTS for inhibitors of Vif-A3G interactions: Cherry picks counterscreen; conditions: HeLa A3G-eYFP + Vif (tagged APOBEC3G with the HIV-1 protein that degrades it), eYFP fluorescence, 24 h;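 further: hits raise yellow fluorescence by blocking Vif-driven A3G-eYFP degradation; nearly all actives have a fitted effect of over 70% in size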;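 on max response: max response given as percent of control signal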
Sequence (Q9HC16 whole entry, looked up): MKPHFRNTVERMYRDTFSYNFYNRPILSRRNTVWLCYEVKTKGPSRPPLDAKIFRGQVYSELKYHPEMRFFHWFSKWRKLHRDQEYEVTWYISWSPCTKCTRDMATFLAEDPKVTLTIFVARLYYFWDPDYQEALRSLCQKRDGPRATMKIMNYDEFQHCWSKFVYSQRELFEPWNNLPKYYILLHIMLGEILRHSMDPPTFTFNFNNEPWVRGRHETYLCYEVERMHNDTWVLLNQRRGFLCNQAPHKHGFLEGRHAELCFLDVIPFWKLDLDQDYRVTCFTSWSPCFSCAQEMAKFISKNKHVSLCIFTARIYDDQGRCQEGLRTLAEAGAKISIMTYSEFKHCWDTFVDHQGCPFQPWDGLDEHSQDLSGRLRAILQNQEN
Summary of the method: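 HeLa cells stably expressing A3G-eYFP and Vif were treated for 24 h at 37 deg C with compounds at several concentrations; yellow fluorescence (Ex 488 nm, Em 500-530 nm) read by Acumen Explorer, MG132 as positive control.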
Potency means the concentration at half of the fitted maximal effect.

| Compound | Potency | max response |
| --- | --- | --- |
| CC(C)NC(=S)N/N=C1\CCCCc2ccccc21 |  | -0.219% |
| COc1ccccc1-c1c(C#N)c(N)nc2c1CCc1ccccc1-2 | 6.27 µM (active) |  |
| N#CC(C#N)=C1C=C2C=C(N3CCOCC3)CCC2CC1 (configuration not stated) |  | 51.3% |
| N#Cc1c(C(F)(F)F)cc(-c2cccs2)nc1SCC(=O)Nc1ccc(Cl)cc1 | 10.3 µM (active) |  |
| COc1cc2nc(/C=C/c3ccc(N(C)C)cc3)sc2cc1SC | 5.17 µM (active) |  |
| CC[n+]1c(C=C2C=C(C)OC(C)=C2)sc2ccccc21 | 4.11 µM (active) |  |
| CCOC(=O)N1CCc2c(sc3c2C(=O)NC(c2ccc(N(C)C)cc2)N3)C1 (configuration not stated) | 4.11 µM (active) |  |
| COc1ccc(-c2ccc3c(c2)S(=O)(=O)c2cccc(C(=O)NCCOc4ccccc4)c2C3=O)cc1OC | 14 µM (active) |  |
| O=C1c2cccc3c([N+](=O)[O-])ccc(c23)C(=O)N1c1ccccn1 |  | 54.4% |
| Cc1c(C(=O)Nc2cccnc2)oc2ccc(Br)cc12 | 12.5 µM (active) |  |
| Cc1cc(C)c2cc3c(N)c(C(=O)Nc4c(C)[nH]c(=O)[nH]c4=O)sc3nc2c1 | 11.6 µM (active) |  |
| COc1ccc2nc(NC(=S)NC(=O)c3ccco3)sc2c1 |  | -0.487% |
| CN1C(=O)N(C)c2ccc(C=O)c3cccc1c23 |  | 1.02% |
| CCOC(=O)c1[nH]c(C)c(C(=O)Nc2ccc(C)cc2C)c1C | 3.96 µM (active) |  |
| Clc1ccc(/C=N/NC2=Nc3cccc4cccc2c34)cc1 | 20.6 µM (active) |  |
| COC(=O)c1ccccc1NC(=O)C1CC(=O)N(c2ccc(OC)cc2)C1 (configuration not stated) |  | -25.1% |
| COc1ccc(C(=O)C[n+]2cc(Br)cc3ccccc32)cc1 | 8.2 µM (active) |  |
| COc1ccc(/C=N/NC(=O)c2cc3c(OC)ccc(OC)c3[nH]2)cc1O | 4.44 µM (active) |  |
| COc1ccc(C2=NOC(C(=O)NCc3cccs3)C2)cc1OC (configuration not stated) | 7.9 µM (active) |  |
| COc1ccc2nccc(/C=C/c3ccc(N(C)C)cc3)c2c1 | 18.4 µM (active) |  |
| C/C(=N/Nc1ccc([N+](=O)[O-])cc1)c1c[nH]c2ccccc12 | 18.4 µM (active) |  |
| COc1cccc(-c2ccc3c(N)c(C(=O)c4ccc(Cl)cc4)sc3n2)c1 | 20.6 µM (active) |  |
| COc1ccc2c(c1)c(/C=C/c1cc[n+](C)cc1)cn2C | 2.23 µM (active) |  |

| Compound | Potency | max response |
| --- | --- | --- |
| Cc1cnc(NC(=O)CC(C)c2ccccc2)s1 (configuration not stated) | 5.59 µM (active) |  |
| CSc1ccc(C2NC(=O)c3ccccc3N2)cc1 (configuration not stated) | 11.2 µM (active) |  |
| N#CC1=C(N)Oc2c(sc3ccccc23)C1c1ccco1 (configuration not stated) | 12.5 µM (active) |  |
| COc1ccc(C2C(C#N)=C(N)Oc3c2ccc2cccnc32)cc1OC (configuration not stated) | 1.77 µM (active) |  |
| C=CCN1C(=O)/C(=C2/Sc3ccc(OC)cc3N2C)SC1=Nc1cccc(O)c1 | 18.4 µM (active) |  |
| N#C/C(=C\c1ccc(N2CCCCC2)o1)C(N)=O | 15.8 µM (active) |  |
| CCCCn1c(N)c(N(Cc2ccccc2OC)C(=O)c2ccc([N+](=O)[O-])s2)c(=O)[nH]c1=O |  | -2.93% |
| COC(=O)c1ccc(NC(=O)CC2Nc3cc(C)c(C)cc3NC2=O)cc1 (configuration not stated) | 20.6 µM (active) |  |
| Cn1c(=O)c2cc(NC(=O)NCc3ccccc3)ccc2n1C/C=C/c1ccccc1 | 15.8 µM (active) |  |
| CC(=O)Nc1sc2c(c1-c1nc3ccccc3s1)CCN(C(C)C)C2 | 18.4 µM (active) |  |
| O=C(Cc1ccccc1)NCc1ccc(-n2cccc2)cc1 | 1.4 µM (active) |  |
| COCCOC(=O)c1[nH]c2c(c1C)C(=O)CC(c1ccccc1)C2 (configuration not stated) | 0.994 µM (active) |  |
| COc1ccc2nc(SCC(C)=O)c(C#N)cc2c1 | 3.66 µM (active) |  |
| CC(C)(C)OC(=O)NC(Cc1ccccc1)C(=O)N1CCC(C(=O)NCC(=O)Nc2ccc(F)cc2)CC1 (configuration not stated) | 23.1 µM (active) |  |
| Cc1ccccc1NC(=O)c1ccc2c(c1)c(C)c(C)n2Cc1ccccc1 | 2.91 µM (active) |  |
| COc1cc(CCC(=O)Nc2nnc(C)s2)cc(OC)c1OC | 8.86 µM (active) |  |
| COc1ccc(NC(=O)C2Cc3c(-c4cccc(NC(C)=O)c4)ccnc3O2)cn1 (configuration not stated) | 14 µM (active) |  |
| COc1cc(C2C(C#N)=C(N)Oc3cc(O)ccc32)cc2c1OCO2 (configuration not stated) | 11.2 µM (active) |  |
| COC(=O)CCS(=O)(=O)c1nc(-c2ccccc2)cc(C(F)(F)F)n1 | 12.5 µM (active) |  |
| O=[N+]([O-])c1ccc(N/N=C/c2c[nH]c3ccccc23)c(S(=O)(=O)Nc2ccc(Cl)cc2)c1 | 23.1 µM (active) |  |
| N#C/C(N=Nc1ccccc1O)=N\Nc1ccccc1O | 16.4 µM (active) |  |
| C=CCN1C=CC(=CC=C(C#N)C#N)C=C1 | 12.5 µM (active) |  |
| CCOC(=O)c1ccc(NC(=O)CSc2nc(-c3ccc(F)cc3)cc(C(F)(F)F)c2C#N)cc1 | 9.2 µM (active) |  |

| Compound | Potency | max response |
| --- | --- | --- |
| COCCNC(=S)NN=C1CCCCCC1 |  | 0.0981% |
| COc1ccc(N/C=C2\C(=O)CCc3c2oc2cc(Cl)c(O)c(Cl)c32)cc1 |  | -5.39% |
| CCCCn1c(N)c(N(CCC(C)C)C(=O)c2ccc([N+](=O)[O-])o2)c(=O)[nH]c1=O |  | -4.38% |
| COc1ccc(NC2=CC(=O)CC(c3ccccc3)C2)c(OC)c1 (configuration not stated) | 11.2 µM (active) |  |
| CN(C)c1ccc(/C=C2\NC(=S)N(Cc3ccccc3)C2=O)cc1 | 2.5 µM (active) |  |
| CCOC(=O)/C=c1\s/c(=C\c2c(OC)ccc3ccccc23)c(=O)n1CC(=O)NCC1CCCO1 (configuration not stated) | 14.6 µM (active) |  |
| O=C(Nc1ccc2c(c1)OCCO2)C(=O)c1c[nH]c2ccccc12 | 6.27 µM (active) |  |
| CCN(CC)c1ccc2cc(-c3nc(-c4ccc(Cl)cc4Cl)cs3)c(=O)oc2c1 |  | 34.3% |
| O=C1/C(=C\c2cc([N+](=O)[O-])ccc2O)SC(=S)N1Cc1ccc(Cl)cc1 | 18.4 µM (active) |  |
| CC1C/C(=C/c2cccs2)C(=O)/C(=C/c2cccs2)C1 (configuration not stated) |  | 14.5% |
| Cc1cc(/C=C2\SC(=S)N(C)C2=O)c(C)n1-c1ccc(O)cc1 | 20.6 µM (active) |  |
| O=C(/C=C/c1ccco1)N1CCc2ccccc21 |  | -19.9% |
| CCN(CC)c1nc(C=Cc2ccc(N(C)C)cc2)c2nccnc2n1 | 0.651 µM (active) |  |
| Cc1ccc2nccc(/C=C/c3ccc(N(C)C)cc3)c2c1 | 11.6 µM (active) |  |
| O=C(NC(=S)Nc1ccc(-c2ccccc2)cc1)c1ccccc1 |  | 2.13% |
| CCOC(=O)c1c(CC(C)C)csc1/N=C/C1C(=O)CCCC1=O |  | -2.9% |
| CCCCN1C(=O)/C(=C/C=C2\Oc3ccccc3N2CC)SC1=S |  | 51.7% |
| C=C(C)CNC(=S)N/N=C1\CCCCc2ccccc21 |  | -14.6% |
| Cc1cccc(-n2c(N)c(-c3nc4ccccc4n3C)c3nc4ccccc4nc32)c1 |  | -1.87% |
| Cc1ccccc1OCCc1c(C)[nH]c(=S)[nH]c1=O | 2.5 µM (active) |  |
| COc1ccc(-c2coc3cc4oc(=O)cc(-c5ccccc5)c4cc23)cc1F | 2.23 µM (active) |  |
| Cc1ccc(N2C(=O)[C@@H]3[C@H](C2=O)[C@H]2C=C(C(=O)c4ccccc4)C=CN2[C@@H]3C(=O)c2ccc(Cl)cc2)cc1 |  | -6.73% |
| Fc1cccc(F)c1/C=N/NC(=S)Nc1cccnc1 |  | -2.63% |

| Compound | Potency | max response |
| --- | --- | --- |
| O=C1CC(c2cc(Br)ccc2F)c2cc3c(cc2N1)CCC3 (configuration not stated) | 1.4 µM (active) |  |
| O=C1S/C(=C/c2ccc(N3CCOCC3)o2)C(=O)N1Cc1ccc(F)cc1 | 7.04 µM (active) |  |
| Cc1cc(N/N=C/c2ccc(O)cc2O)nc(-n2nc(C)cc2C)n1 |  | 2.12% |
| COCc1cc(C)nc(SCC(=O)Nc2ccc3[nH]c(=O)[nH]c3c2)c1C#N |  | -18.1% |
| COc1ccc2o/c(=N/NC(=O)c3cccs3)c(C(N)=O)cc2c1 | 12.5 µM (active) |  |
| COc1ccc(S(=O)(=O)Nc2cccc(-c3ccc4nncn4n3)c2)cc1F | 4.44 µM (active) |  |
| COc1ccc(C(=O)NC2CCCc3ccccc32)cc1[N+](=O)[O-] (configuration not stated) | 7.04 µM (active) |  |
| COc1cccc(Nc2ncccc2C(=O)NCc2ccccc2)c1 | 19.8 µM (active) |  |
| CN(C)c1ccc(Nc2nc3ccccc3n3nnnc23)cc1 |  | -13.6% |
| COc1ccccc1CCC(=O)Nc1ccc2c(c1)c(=O)n(C)n2Cc1ccc(F)cc1 | 17.7 µM (active) |  |
| CCOC(=O)c1ccc(NC(=S)NC(=O)C2CCCC2)cc1 |  | -2.63% |
| COc1cc2c3nnc(-c4ccc(F)cc4)c-3cn(Cc3ccc(C)cc3)c2cc1OC | 9.94 µM (active) |  |
| Cc1ccccc1N1C(=O)c2cccc3c(N(C)CCO)ccc(c23)C1=O | 4.61 µM (active) |  |
| Cc1cc(/C=C2\NC(=S)N(C)C2=O)ccc1N1CCCC1 | 5.59 µM (active) |  |
| Cc1ccc2nc3sc(C(=O)N4CCCc5ccccc54)c(N)c3cc2c1 | 7.9 µM (active) |  |
| COc1ccc2nc(Nc3nc(CSc4ccc(C)cc4)cc(=O)[nH]3)nc(C)c2c1 |  | -26.4% |
| CC(C)n1cc(NC(=O)c2cc(-c3ccccc3)on2)cn1 | 5.59 µM (active) |  |
| Cc1ccc2nsnc2c1NC(=O)c1ccc(-c2cc(Cl)ccc2Cl)o1 | 14 µM (active) |  |
| CCOC(=O)CSC1=C(C#N)C(c2ccc(C)s2)CC(=O)N1 (configuration not stated) | 1.77 µM (active) |  |
| COC(=O)CCC(=O)NC(=S)Nc1sc(C)c(C)c1C(N)=O | 0.886 µM (active) |  |
| COc1ccc(/C=C2\CN(Cc3ccccc3)C/C(=C\c3ccc(OC)c(O)c3)C2=O)cc1O | 6.27 µM (active) |  |
| COc1ccc(C2=NOC(C(=O)NCc3ccc(F)cc3)C2)cc1 (configuration not stated) |  | -20.8% |
| CN(C)c1ccc(/C=C2\C(=N)N3N=C(CC(=O)N4CCCCC4)SC3=NC2=O)cc1 | 4.61 µM (active) |  |
